Only some compounds are listed: those with a hit (about 2.5% of all), similar ones and a draw of the others.
L3MBTL1 inh-1 = L3MBTL1 (human) inhibition; hit rate 0.66% among 230,000; AlphaScreen L3MBTL1–H3K9me1 peptide binding; AID 485360; Q9Y468; Potency, µM (highest dose often 57.1 µM), most hits filed as inhibitors; note: nearly all actives have a fitted effect of over 60% in size
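First, the protein-peptide complex forms for 30 min at room temperature (L3MBTL1 50 nM, biotinylated H3K9me1 peptide 75 nM). Next, compounds are pin-transferred and incubated 30 min. Finally, AlphaScreen beads are added and read after 30 min.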
Pol beta inh-1 = DNA polymerase beta (human) inhibition; Pol beta primer extension/strand displacement, fluorescence kinetic; Potency, µM (top dose mostly 114 µM), usual class: inhibitors; AID 485314; hit rate 1.3% among 340,000; P06746
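Preincubation: enzyme (10 nM) with compound, 15 min, RT. Reaction: substrate added to 50 nM final. Reads: 0 and 10 min. Analysis: normalized, Hill fit.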
Pol kappa inh-1 = DNA polymerase kappa (human) inhibition; AID 588579; purified Pol kappa, fluorescent DNA synthesis assay, 10 min; Potency, µM (titrated, usually from 107 µM), usual class: inhibitors; hit rate 0.53% among 400,000
Target sequence (Q9UBT6 whole entry, looked up): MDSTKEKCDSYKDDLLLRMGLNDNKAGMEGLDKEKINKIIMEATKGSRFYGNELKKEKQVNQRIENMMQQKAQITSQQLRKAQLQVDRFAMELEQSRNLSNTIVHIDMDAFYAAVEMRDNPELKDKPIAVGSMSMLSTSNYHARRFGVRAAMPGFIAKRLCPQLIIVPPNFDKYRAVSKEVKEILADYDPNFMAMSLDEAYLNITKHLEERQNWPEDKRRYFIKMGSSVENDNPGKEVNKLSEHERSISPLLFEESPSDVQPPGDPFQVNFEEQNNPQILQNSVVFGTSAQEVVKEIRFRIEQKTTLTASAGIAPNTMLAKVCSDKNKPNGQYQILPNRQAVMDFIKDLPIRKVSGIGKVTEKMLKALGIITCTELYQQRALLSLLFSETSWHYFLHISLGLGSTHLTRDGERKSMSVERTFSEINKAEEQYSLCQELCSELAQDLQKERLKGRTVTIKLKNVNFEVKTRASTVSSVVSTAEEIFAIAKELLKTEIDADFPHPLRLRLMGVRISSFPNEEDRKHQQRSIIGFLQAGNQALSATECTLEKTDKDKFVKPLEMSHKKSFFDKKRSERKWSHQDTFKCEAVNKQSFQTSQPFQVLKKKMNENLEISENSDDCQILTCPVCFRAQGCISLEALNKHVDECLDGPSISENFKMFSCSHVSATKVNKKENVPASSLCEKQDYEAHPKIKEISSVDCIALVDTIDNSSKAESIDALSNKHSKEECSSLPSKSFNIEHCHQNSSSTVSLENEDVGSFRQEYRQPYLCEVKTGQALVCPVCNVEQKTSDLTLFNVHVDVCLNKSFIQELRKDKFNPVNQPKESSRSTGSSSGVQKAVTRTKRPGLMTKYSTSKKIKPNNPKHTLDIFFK
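First, compounds were pin-transferred onto 10 nM Pol kappa. After 15 min at room temperature, substrate was added to 50 nM final. Fluorescence was then measured kinetically at 0 and 10 min.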
POLI inh = DNA polymerase iota (human) inhibition. Q9UNA4. Pol iota fluorescent replication assay, 10 min. AID 588590. Potency, µM (doses to about 115 µM), most hits filed as inhibitors. hit rate 1% among 390,000
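Pol iota at 10 nM preincubated 15 min with compounds at room temperature; reaction started with fluorescent substrate, 50 nM final. Fluorescence read kinetically at 0 and 10 min; buffer-only wells as negative control.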
Pol eta inh-1 = inhibitors of human DNA polymerase eta. hit rate 1.2% among 390,000. recombinant Pol eta, fluorescent DNA replication assay. Potency, µM (titrated, usually from 114 µM), usual class: inhibitors
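Pol eta (10 nM) was preincubated with compounds for 15 min at room temperature, after which fluorescent replication substrate (50 nM final) was added to start the reaction. Fluorescence was read kinetically at 0 and 10 min.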
APE1 inh-1 = inhibitors of human APE1 endonuclease; P27695; recombinant APE1, TAMRA/BHQ-2 abasic DNA cleavage fluorescence; Potency, µM (titrated, usually from 65.8 µM), most hits filed as inhibitors; hit rate 0.35% among 350,000; AID 2517; note: nearly all actives have a fitted effect of over 55% in size
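Enzyme (0.75 nM final) and test compound are incubated 15 min at room temperature before adding 50 nM quenched THF abasic-site duplex. Cleavage dequenches TAMRA, followed at 525/598 nm over three reads one minute apart.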
APE1 dye cs = DNA dye displacement counter-screen activity | DNA fluorescent dye displacement counterscreen, fluorescence | Potency, µM (highest dose often 28.5 µM), hits mostly inhibitors | hit rate 7% among 480 | AID 2564 | shares compounds with APE1 inh-1;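 note: loss of thiazole orange fluorescence as the dye is displaced from duplex DNA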
Endo IV inh = blocks E. coli endonuclease IV DNA cleavage. shares compounds with APE1 inh-1. E. coli Endo IV, fluorogenic AP-site DNA cleavage. Potency, µM (doses to about 27.1 µM), usual class: inhibitors. hit rate 4% among 560. AID 2565
APE1 inh-2 = confirmation of inhibitors of human APE1 endonuclease. AID 2572. Potency, µM (series often up to 57.1 µM), hits mostly inhibitors. purified APE1, fluorogenic abasic-site DNA cleavage. shares compounds with APE1 inh-1. hit rate 44% among 750; note: nearly all actives have a fitted effect of over 30% in size
APE1 FP inh = compounds that displace a DNA probe from human APE1. APE1 binding to TAMRA-labelled double-stranded DNA, fluorescence polarization displacement. hit rate 7% among 480. Potency, µM (titrated, usually from 28.5 µM), most hits filed as inhibitors. AID 2573. shares compounds with APE1 inh-1
Pol beta inh-2 = Validate hits inhibiting human DNA polymerase beta; shares compounds with Pol beta inh-1; Pol beta primer extension/strand displacement, fluorescence kinetic; Potency, µM, most hits filed as inhibitors; hit rate 87% among 250; AID 540280; calls by dose curve
Klenow counter = inhibits Klenow fragment polymerase in counter-screen; shares compounds with Pol beta inh-1; Klenow exo- polymerase counter-screen, fluorescent DNA substrate; activity change, negative = inhibition, % at 57.1 µM; 250 tested, under 10 active
HIV RT inh = counter-screen for DNA polymerase beta inhibitors: HIV-1 RT inhibition; HIV-1 RT polymerase activity, counter-screen; shares compounds with Pol beta inh-1; 250 tested, under 10 active; activity % (negative = inhibition, positive = activation), % at 57.1 µM
L3MBTL1 inh-2 = L3MBTL1 binding inhibition validated | shares compounds with L3MBTL1 inh-1 | L3MBTL1 methyl-lysine binding inhibition, biochemical qHTS | Potency, µM, hits mostly inhibitors | hit rate 91% among 500 | AID 540279; note: nearly all actives have a fitted effect of over 70% in size
AlphaScreen ctr2 = AlphaScreen signal inhibition, L3MBTL1 hit counter-screen; AID 602224; AlphaScreen counterscreen, signal inhibition; 500 tested, under 10 active; shares compounds with L3MBTL1 inh-1; Potency, µM (doses to about 57.1 µM), usual class: inhibitors
PGK validate = blocks T. brucei phosphoglycerate kinase. shares compounds with Pol kappa inh-1. TbPGK coupled GAPDH assay, Kinase-Glo luminescence. Potency, µM (highest dose often 57.5 µM), hits mostly inhibitors. hit rate 79% among 500. AID 686980; note: nearly all actives have a fitted effect of over 65% in size
Pol iota confirm = Confirm cherry-picked inhibitors of human polymerase iota | hit rate 77% among 1,500 | AID 720496 | shares compounds with Pol kappa inh-1 | Pol iota primer extension, TAMRA/BHQ fluorescence | Potency, µM, usual class: inhibitors
Pol kappa inh-2 = Pol kappa (human) inhibition, cherry-pick confirmation; hit rate 76% among 920; AID 720501; purified Pol-kappa, fluorescent strand-displacement substrate; shares compounds with Pol eta inh-1; Potency, µM, hits mostly inhibitors
Pol eta inh-2 = confirmation of human DNA polymerase eta inhibitors. shares compounds with Pol eta inh-1. Pol eta primer extension, TAMRA/BHQ fluorescence, 10 min. Potency, µM, usual class: inhibitors. hit rate 64% among 2,600
Of the large screens only hits and unclear results are named; the others gave an inactive call (follow-up assays come after a bar, where shown). Unless noted, calls come from the whole dose curve; as a rule, active = well fitted curve in the direction sought with a large enough effect; inconclusive = small, poorly fitted or top-dose-only effect, or another doubt; inactive = no such curve, though single readings can be large; an effect the other way counts as inactive or inconclusive.

O=C(CSc1nnc(COc2ccccc2Cl)o1)NC(=O)NCc1ccco1	L3MBTL1 inh-1 14µM, Pol beta inh-1 14µM, Pol kappa inh-1 inconclusive, POLI inh 40µM, Pol eta inh-1 50µM, APE1 inh-1 11µM | APE1 dye cs inconclusive | Endo IV inh inactive | APE1 inh-2 14µM | APE1 FP inh inactive | L3MBTL1 inh-2 12 | AlphaScreen ctr2 inactive | Pol iota confirm 67
Cc1ccc(N=C2NC(=O)/C(=C/C=C/c3ccco3)S2)cc1	L3MBTL1 inh-1 inconclusive, Pol beta inh-1 22µM, Pol kappa inh-1 20µM, POLI inh 3.2µM, Pol eta inh-1 10µM, APE1 inh-1 18µM | APE1 dye cs 13µM | Endo IV inh inconclusive | APE1 inh-2 inconclusive | APE1 FP inh inactive | Pol eta inh-2 67
COc1cccc(C2c3[nH]c4ccccc4c3C[C@H]3C(=O)N(CCCCCO)CC(=O)N23)c1 (stereo partly drawn)	none (no result: L3MBTL1 inh-1)
O=C(Cc1csc(N2CCOCC2)n1)N/N=C/c1ccc(O)c(O)c1O	Pol beta inh-1 inconclusive, Pol kappa inh-1 inconclusive, POLI inh inconclusive, Pol eta inh-1 inconclusive, APE1 inh-1 2.2µM | APE1 dye cs inconclusive | Endo IV inh inactive | APE1 inh-2 inconclusive | APE1 FP inh inactive | Pol iota confirm 15 | Pol eta inh-2 43
C/C(=N\NC(=O)c1ccc2nc[nH]c2c1)c1ccc([N+](=O)[O-])cc1	none (no result: L3MBTL1 inh-1, Pol kappa inh-1, POLI inh, Pol eta inh-1) | APE1 inh-2 inactive
O=C(CCN1C(=O)/C(=C/c2ccc3c(c2)OCO3)SC1=S)Nc1cccc(C(=O)O)c1	Pol eta inh-1 inconclusive | Pol kappa inh-2 inconclusive
OCCNc1cc(Cl)ncn1	none (no result: L3MBTL1 inh-1)
CCOC(=O)c1cc(-c2ccc(OC)cc2)nn1-c1ccccc1C(=O)O	L3MBTL1 inh-1 inconclusive, Pol beta inh-1 3.2µM, APE1 inh-1 2.5µM | APE1 inh-2 40µM | PGK validate inconclusive
Oc1ccc2cc(SSc3ccc4cc(O)ccc4c3)ccc2c1	none (no result: L3MBTL1 inh-1, Pol beta inh-1, Pol kappa inh-1, POLI inh, Pol eta inh-1)
CCn1cc(C(=O)O)c(=O)c2cc(F)c(N3CCN(S(=O)(=O)c4ccc(NC(=O)OC)cc4)CC3)cc21	Pol beta inh-1 inconclusive, Pol eta inh-1 inconclusive | APE1 inh-2 inactive | Pol iota confirm 34
Cn1c(SCC(=O)Nc2ccc3nc(SCC(=O)N4CCCC4)sc3c2)nnc1-c1ccccc1	L3MBTL1 inh-1 inconclusive, Pol beta inh-1 7.1µM, Pol kappa inh-1 79µM, POLI inh inconclusive, Pol eta inh-1 14µM, APE1 inh-1 inconclusive | APE1 inh-2 inactive | Pol beta inh-2 13 | Klenow counter inactive | HIV RT inh inactive | Pol iota confirm 75
COc1ccc(NC(=O)CSc2nc(-c3ccco3)cc(C(F)(F)F)n2)cc1Cl	none (no result: L3MBTL1 inh-1, APE1 inh-1)
COc1ccc(NC(=O)C2Cc3ccccc3CN2C(=O)c2ccco2)cc1 (stereo not drawn)	none (no result: L3MBTL1 inh-1)
Cc1cccc(C(=O)N=c2c(C#N)cc3c(=O)n4cccc(C)c4nc3n2Cc2ccco2)c1	Pol beta inh-1 20µM, Pol kappa inh-1 28µM, POLI inh 8.9µM, Pol eta inh-1 4.5µM, APE1 inh-1 inconclusive (no result: L3MBTL1 inh-1) | APE1 inh-2 inactive | Pol eta inh-2 43
O=C(Cc1ccc(Br)cc1)Nc1ncc([N+](=O)[O-])s1	Pol beta inh-1 inconclusive, POLI inh inconclusive, Pol eta inh-1 inconclusive (no result: L3MBTL1 inh-1) | Pol kappa inh-2 inconclusive | Pol eta inh-2 inconclusive
COc1cccc2c1NC(C(=O)O)C1CC=CC21 (stereo not drawn)	L3MBTL1 inh-1 1.3µM, Pol beta inh-1 1.8µM, Pol kappa inh-1 7.9µM, POLI inh 1µM, Pol eta inh-1 2.5µM, APE1 inh-1 11µM | APE1 dye cs inconclusive | Endo IV inh inactive | APE1 inh-2 16µM | APE1 FP inh inactive | PGK validate 8.2µM
COc1c(-c2ccc(O)c(O)c2)oc2cc(O)cc(O)c2c1=O	Pol beta inh-1 4.5µM, Pol kappa inh-1 14µM, POLI inh inconclusive, Pol eta inh-1 8.9µM, APE1 inh-1 inconclusive (no result: L3MBTL1 inh-1) | APE1 dye cs inconclusive | Endo IV inh inactive | APE1 inh-2 inconclusive | APE1 FP inh inactive | Pol iota confirm 42 | Pol eta inh-2 24
C/C=C/COC(=O)c1[nH]c2c(c1C)C(=O)CC(c1ccc(N(C)C)cc1)C2 (stereo not drawn)	none
O=C1N(CCCl)c2ccc(Br)cc2C12OCCO2	none

From PubChem BioAssay
